Data published in the supplement of paper PMC10849652.
About 8,800 targets were measured; listed, in parts, are those with a hit and a random draw of the rest. About 0.5% of all pairs of compound and target were hits. A number with no mark means an inactive call.

Tests used:
Experiment in all cases: log2 fold change, soluble protein after heating vs DMSO (PISA); higher = thermal stabilisation; K562 lysate, 10 uM; active = over 0.2 and 3.5 SD of the protein, either way, in both replicates (recomputed)
[1] = compound: NCC(=O)Nc1ccc(-n2nc(C(F)(F)F)cc2-c2ccc3c(ccc4ccccc43)c2)cc1
Procedure, shortened: (§1)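 The values are log-two fold changes in thermal stability compared with solvent controls and come from duplicates. They were obtained by TMTpro 16plex LC-MS/MS, with channel sums equalised, on the supernatant after 21,000xg for 90 min. That supernatant came from crude K562 extract at 1 mg/mL protein treated with 10 μM compound for 30 min, heated for 3 min across 48°C-58°C, pooled and brought to 0.5% NP-40 at 4°C.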

vorinostat = compound: O=C(CCCCCCC(=O)Nc1ccccc1)NO [vorinostat]
Procedure, shortened: as §1

silmitasertib = compound: O=C(O)c1ccc2c(c1)nc(Nc1cccc(Cl)c1)c1ccncc12 [silmitasertib]
Procedure, shortened: as §1

[2] = compound: O=C1NC(=O)C(c2cnc3ccccn23)=C1c1cn2c3c(cc(F)cc13)CN(C(=O)N1CCCCC1)CC2
Procedure, shortened: as §1

entospletinib = compound: c1cn2cc(-c3ccc4cn[nH]c4c3)nc(Nc3ccc(N4CCOCC4)cc3)c2n1 [entospletinib]
Procedure, shortened: as §1

Chain of UniProt Q13409 (Q13409 whole entry, looked up): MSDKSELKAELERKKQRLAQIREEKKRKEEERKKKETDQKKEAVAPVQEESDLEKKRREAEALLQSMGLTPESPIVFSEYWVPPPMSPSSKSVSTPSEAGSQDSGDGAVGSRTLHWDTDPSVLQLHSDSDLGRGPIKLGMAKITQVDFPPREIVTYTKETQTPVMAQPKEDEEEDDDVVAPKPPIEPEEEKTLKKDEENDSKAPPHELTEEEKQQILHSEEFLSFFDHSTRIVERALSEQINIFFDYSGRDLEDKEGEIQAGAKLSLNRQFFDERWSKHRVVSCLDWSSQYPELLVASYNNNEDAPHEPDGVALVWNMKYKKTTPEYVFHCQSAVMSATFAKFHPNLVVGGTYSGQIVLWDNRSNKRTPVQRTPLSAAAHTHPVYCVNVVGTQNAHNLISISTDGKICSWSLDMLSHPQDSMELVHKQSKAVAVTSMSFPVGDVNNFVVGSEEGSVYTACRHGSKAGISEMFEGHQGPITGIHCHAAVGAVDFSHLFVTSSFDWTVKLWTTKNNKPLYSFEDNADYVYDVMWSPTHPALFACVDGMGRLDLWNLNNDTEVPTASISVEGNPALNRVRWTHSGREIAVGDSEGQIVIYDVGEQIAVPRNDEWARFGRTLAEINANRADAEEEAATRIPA
Chain of UniProt P11171 (P11171 whole entry, looked up): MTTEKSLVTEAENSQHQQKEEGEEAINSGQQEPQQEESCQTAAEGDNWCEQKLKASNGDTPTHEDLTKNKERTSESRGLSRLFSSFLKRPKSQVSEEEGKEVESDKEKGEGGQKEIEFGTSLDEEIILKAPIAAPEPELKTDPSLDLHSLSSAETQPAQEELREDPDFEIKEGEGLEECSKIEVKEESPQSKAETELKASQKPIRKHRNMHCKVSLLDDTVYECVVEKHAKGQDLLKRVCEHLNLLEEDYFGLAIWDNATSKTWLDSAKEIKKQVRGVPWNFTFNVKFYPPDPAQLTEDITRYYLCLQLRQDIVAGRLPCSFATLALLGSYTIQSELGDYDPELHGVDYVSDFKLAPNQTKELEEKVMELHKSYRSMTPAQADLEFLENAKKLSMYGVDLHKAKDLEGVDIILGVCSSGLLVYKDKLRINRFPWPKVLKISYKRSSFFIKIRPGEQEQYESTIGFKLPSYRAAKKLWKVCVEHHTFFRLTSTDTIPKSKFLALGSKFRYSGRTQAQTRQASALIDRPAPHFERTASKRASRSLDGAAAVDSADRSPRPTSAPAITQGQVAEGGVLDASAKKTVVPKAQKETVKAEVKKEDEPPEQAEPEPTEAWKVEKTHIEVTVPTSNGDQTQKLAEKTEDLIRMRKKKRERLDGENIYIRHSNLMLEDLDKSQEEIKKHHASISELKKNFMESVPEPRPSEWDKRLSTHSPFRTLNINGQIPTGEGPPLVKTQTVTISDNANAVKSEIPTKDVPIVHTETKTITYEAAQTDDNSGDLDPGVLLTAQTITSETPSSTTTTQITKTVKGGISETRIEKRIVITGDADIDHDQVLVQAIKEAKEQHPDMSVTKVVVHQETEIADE
Chain of UniProt Q9Y285 (Q9Y285 whole entry, looked up): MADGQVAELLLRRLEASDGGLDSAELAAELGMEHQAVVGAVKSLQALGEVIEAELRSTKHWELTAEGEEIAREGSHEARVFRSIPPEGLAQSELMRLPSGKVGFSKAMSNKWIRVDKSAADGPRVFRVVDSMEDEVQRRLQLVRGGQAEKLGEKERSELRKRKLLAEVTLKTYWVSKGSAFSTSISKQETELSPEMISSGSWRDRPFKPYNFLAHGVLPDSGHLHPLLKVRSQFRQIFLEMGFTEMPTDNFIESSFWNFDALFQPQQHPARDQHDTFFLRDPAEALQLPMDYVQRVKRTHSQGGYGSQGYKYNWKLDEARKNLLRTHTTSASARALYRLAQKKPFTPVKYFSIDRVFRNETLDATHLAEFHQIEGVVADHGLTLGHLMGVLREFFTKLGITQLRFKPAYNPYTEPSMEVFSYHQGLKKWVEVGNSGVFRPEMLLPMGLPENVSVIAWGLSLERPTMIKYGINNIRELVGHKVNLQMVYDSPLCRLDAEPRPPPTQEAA
Chain of UniProt Q6P2E9 (Q6P2E9 whole entry, looked up): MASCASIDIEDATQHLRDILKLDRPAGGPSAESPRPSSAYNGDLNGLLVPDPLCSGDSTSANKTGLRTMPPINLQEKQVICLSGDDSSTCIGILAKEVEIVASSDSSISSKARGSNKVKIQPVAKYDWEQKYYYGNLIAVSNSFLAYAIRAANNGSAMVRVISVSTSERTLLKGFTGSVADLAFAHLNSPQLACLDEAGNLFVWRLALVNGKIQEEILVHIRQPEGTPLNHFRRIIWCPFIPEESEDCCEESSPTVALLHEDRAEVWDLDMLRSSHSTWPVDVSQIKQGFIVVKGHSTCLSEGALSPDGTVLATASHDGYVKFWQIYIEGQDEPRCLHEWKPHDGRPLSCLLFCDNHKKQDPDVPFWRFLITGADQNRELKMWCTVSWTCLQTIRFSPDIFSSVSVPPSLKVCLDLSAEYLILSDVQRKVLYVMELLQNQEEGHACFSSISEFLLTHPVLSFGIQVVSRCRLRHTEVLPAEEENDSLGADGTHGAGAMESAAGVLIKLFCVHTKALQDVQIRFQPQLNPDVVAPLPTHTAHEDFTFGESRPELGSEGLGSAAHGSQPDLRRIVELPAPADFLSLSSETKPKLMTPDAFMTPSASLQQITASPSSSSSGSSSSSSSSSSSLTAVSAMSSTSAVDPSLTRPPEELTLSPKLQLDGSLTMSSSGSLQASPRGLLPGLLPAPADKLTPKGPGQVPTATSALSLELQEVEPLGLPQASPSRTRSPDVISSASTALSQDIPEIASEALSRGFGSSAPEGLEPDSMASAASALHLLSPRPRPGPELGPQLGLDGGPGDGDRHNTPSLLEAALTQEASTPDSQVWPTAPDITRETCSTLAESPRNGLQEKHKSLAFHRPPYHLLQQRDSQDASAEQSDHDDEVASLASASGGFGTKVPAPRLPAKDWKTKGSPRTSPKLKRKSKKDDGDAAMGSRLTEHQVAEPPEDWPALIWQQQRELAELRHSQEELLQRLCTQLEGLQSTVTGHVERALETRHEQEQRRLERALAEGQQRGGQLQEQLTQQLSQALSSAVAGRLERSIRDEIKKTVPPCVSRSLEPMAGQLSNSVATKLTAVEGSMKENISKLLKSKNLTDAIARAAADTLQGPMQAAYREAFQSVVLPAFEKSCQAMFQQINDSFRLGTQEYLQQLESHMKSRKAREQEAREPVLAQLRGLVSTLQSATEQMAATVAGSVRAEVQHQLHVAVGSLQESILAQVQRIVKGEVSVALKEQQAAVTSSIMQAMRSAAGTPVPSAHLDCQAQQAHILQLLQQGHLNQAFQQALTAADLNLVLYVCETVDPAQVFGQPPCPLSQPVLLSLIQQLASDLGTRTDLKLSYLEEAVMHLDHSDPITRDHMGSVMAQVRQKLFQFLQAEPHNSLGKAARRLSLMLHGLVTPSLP
Chain of UniProt Q9H8W3 (Q9H8W3 whole entry, looked up): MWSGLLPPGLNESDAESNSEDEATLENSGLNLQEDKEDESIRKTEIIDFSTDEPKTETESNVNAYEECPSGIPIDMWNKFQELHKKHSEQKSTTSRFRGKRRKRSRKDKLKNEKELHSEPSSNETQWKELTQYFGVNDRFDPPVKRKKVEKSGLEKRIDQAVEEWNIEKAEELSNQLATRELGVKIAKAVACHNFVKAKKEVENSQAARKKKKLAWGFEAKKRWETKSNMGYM
Chain of UniProt P60981 (P60981 whole entry, looked up): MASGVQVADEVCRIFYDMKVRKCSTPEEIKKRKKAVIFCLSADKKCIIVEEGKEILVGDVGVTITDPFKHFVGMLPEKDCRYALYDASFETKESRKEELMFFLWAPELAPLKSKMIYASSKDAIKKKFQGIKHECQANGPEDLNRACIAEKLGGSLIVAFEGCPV
Chain of UniProt Q96F86 (Q96F86 whole entry, looked up): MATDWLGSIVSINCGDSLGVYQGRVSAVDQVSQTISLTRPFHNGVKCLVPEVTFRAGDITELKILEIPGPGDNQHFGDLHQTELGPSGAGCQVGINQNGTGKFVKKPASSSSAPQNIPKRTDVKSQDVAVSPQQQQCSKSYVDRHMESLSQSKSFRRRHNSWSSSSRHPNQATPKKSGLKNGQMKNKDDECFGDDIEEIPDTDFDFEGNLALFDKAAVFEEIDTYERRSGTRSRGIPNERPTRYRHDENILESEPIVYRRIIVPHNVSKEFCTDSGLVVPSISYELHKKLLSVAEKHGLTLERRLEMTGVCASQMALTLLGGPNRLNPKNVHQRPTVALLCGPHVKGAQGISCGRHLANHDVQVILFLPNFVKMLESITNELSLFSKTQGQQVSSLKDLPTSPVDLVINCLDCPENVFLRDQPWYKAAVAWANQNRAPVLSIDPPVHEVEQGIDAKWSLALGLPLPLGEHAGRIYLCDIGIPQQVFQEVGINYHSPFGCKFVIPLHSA
Chain of UniProt Q9UI10 (Q9UI10 whole entry, looked up): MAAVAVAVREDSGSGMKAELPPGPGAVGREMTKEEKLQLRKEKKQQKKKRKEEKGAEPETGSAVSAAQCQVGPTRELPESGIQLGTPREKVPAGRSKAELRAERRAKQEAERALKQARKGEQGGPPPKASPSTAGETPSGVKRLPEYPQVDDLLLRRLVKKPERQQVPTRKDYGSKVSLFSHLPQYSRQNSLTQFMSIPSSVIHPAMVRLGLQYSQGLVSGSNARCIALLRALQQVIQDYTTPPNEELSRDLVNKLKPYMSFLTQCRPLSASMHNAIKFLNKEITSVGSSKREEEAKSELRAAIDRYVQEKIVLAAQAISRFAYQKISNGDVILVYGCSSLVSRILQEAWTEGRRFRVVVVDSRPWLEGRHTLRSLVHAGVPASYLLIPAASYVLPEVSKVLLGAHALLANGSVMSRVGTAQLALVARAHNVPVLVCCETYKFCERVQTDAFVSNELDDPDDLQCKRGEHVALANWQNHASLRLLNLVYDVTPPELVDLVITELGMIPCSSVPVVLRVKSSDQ
Chain of UniProt Q6IPR1 (Q6IPR1 whole entry, looked up): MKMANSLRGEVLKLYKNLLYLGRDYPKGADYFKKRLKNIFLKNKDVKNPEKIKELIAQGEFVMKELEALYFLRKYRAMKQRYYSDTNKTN

| Target | log2 fold change [1] | log2 fold change (vorinostat) | log2 fold change (silmitasertib) | log2 fold change [2] | log2 fold change (entospletinib) |
| --- | --- | --- | --- | --- | --- |
| GEMIN2 (UniProt O14893) | 0.003 | -0.425 (active) | 0.002 | 0.04 | -0.005 |
| EXOC2 (UniProt Q96KP1) | -0.012 | -0.361 (active) | 0.031 | 0.022 | 0.024 |
| EXOC4 (UniProt Q96A65) | 0.009 | -0.389 (active) | 0.041 | -0.022 | -0.006 |
| GALK1 isoform 2 (UniProt P51570) | -0.017 | -0.338 (active) | 0.063 | 0.023 | -0.088 |
| DTWD1 (UniProt Q8N5C7) | 0.059 | -0.27 (active) | -0.022 | -0.028 | 0.036 |
| FARSA (UniProt Q9Y285) | -0.025 | 0.381 (active) | 0.007 | -0.006 | 0.003 |
| EIF2AK2 (UniProt P19525) | 0.021 | -0.415 (active) | 0.038 | -0.017 | 0.068 |
| DYNC1I2 isoform 5 (UniProt Q13409) | 0.009 | 0.126 | 0.03 | -0.005 | -0.007 |
| FPGT (UniProt O14772) | -0.014 | -0.574 (active) | 0.008 | -0.015 | -0.062 |
| EPB41, A0A2R8Y6D0 | 0.082 | 0.094 | 0.037 | -0.08 | 0.016 |
| EIF2B4 isoform 2 (UniProt Q9UI10) | 0.023 | -0.209 | 0.013 | -0.002 | 0.012 |
| FAM76B (UniProt Q5HYJ3) | -0.018 | 0.026 | 0 | 0.012 | -0.014 |
| FKBP1A (UniProt P62942) | -0.154 | 0.036 | -0.006 | 0.068 | 0.049 |
| EDC4 (UniProt Q6P2E9) | 0.045 | -0.453 (active) | 0.011 | 0.004 | 0.02 |
| GBF1 (UniProt Q92538) | -0.019 | -0.304 (active) | 0.023 | 0.043 | 0.008 |
| EEF1A1, A0A087WVQ9 | -0.025 | -0.541 (active) | -0.002 | -0.022 | 0.015 |
| EMC7 (UniProt Q9NPA0) | 0.015 | 0.085 | -0.007 | -0.018 | -0.023 |
| EPB41 (UniProt P11171) | -0.046 | 0.035 | 0.007 | -0.034 | 0 |
| EIF2D (UniProt P41214) | 0.03 | -0.385 (active) | 0.032 | 0.04 | 0.02 |
| ETFRF1 (UniProt Q6IPR1) | 0.03 | 0.24 (active) | -0.043 | 0.051 | – |
| DUSP22 isoform 2 (UniProt Q9NRW4) | -0.025 | -0.102 | 0.002 | – | – |
| DSTN (UniProt P60981) | -0.012 | -0.34 (active) | 0.014 | -0.031 | -0.021 |
| FAM204A (UniProt Q9H8W3) | -0.057 | -0.211 | -0.095 | 0.044 | – |
| FCHO1 (UniProt O14526) | 0.041 | -0.286 (active) | 0.03 | -0.006 | 0.024 |
| FYB1 isoform 3 (UniProt O15117) | 0.007 | 0.002 | -0.021 | 0 | -0.006 |
| DTL (UniProt Q9NZJ0) | -0.011 | -0.165 | -0.042 | 0.052 | – |
| FDFT1 (UniProt P37268) | -0.004 | -0.006 | 0.041 | 0.004 | 0.06 |

| Target | log2 fold change [1] | log2 fold change (vorinostat) | log2 fold change (silmitasertib) | log2 fold change [2] | log2 fold change (entospletinib) |
| --- | --- | --- | --- | --- | --- |
| FTSJ1 (UniProt Q9UET6) | -0.024 | -0.326 (active) | 0.024 | 0.009 | 0.05 |
| DYRK1A (UniProt Q13627) | 0.021 | -0.253 | 0.247 (active) | 0.01 | 0.005 |
| EEF1A1P5 (UniProt Q5VTE0) | 0.04 | -0.311 (active) | -0.017 | 0.005 | 0.033 |
| DYNC1I2 isoform 2 (UniProt Q13409) | 0.138 | 0.07 | 0.008 | 0.054 | 0.039 |
| ELF2 (UniProt Q15723) | 0.03 | -0.25 | 0 | -0.011 | -0.03 |
| EEF1AKMT4 (UniProt P0DPD7) | 0.053 | -0.312 (active) | 0.029 | 0.035 | 0.012 |
| EXOC1 (UniProt Q9NV70) | -0.019 | -0.45 (active) | 0.075 | -0.019 | 0.019 |
| FNTB (UniProt P49356) | 0.03 | 0.03 | -0.018 | -0.032 | -0.048 |
| EDARADD (UniProt Q8WWZ3) | 0.022 | -0.168 | 0.02 | -0.05 | -0.057 |
| FOXK1 (UniProt P85037) | 0.022 | -0.414 (active) | -0.026 | -0.048 | 0.038 |
| EP400 isoform 5 (UniProt Q96L91) | -0.047 | -0.279 (active) | 0.024 | -0.025 | -0.021 |
| ENO1 isoform 2 (UniProt P06733) | -0.008 | 0.099 | 0.045 | 0.005 | -0.05 |
| EDC3 (UniProt Q96F86) | 0.02 | -0.277 (active) | 0 | -0.026 | 0.013 |
| FAM83D (UniProt Q9H4H8) | 0 | -0.243 (active) | 0.031 | -0.004 | 0.021 |
| FBLL1 (UniProt A6NHQ2) | 0.006 | 0.094 | 0.034 | -0.017 | -0.014 |
| GAPVD1 isoform 6 (UniProt Q14C86) | -0.033 | -0.292 (active) | 0.04 | -0.001 | -0.002 |
| EPN2 (UniProt O95208) | -0.005 | 0.156 | 0.02 | -0.001 | 0.012 |
| EIF2AK1 (UniProt Q9BQI3) | -0.089 | -0.18 | 0.03 | -0.059 | 0.009 |
| FANCI (UniProt Q9NVI1) | 0.002 | -0.389 (active) | 0.062 | 0.018 | 0.039 |
| FAU (UniProt E9PR30) | 0.006 | 0.212 (active) | 0.047 | -0.006 | 0.016 |
| ELAVL4 (UniProt P26378) | 0.016 | -0.402 (active) | -0.046 | 0.004 | -0.067 |
| FHOD1 (UniProt Q9Y613) | -0.018 | -0.47 (active) | 0.008 | -0.02 | -0.002 |
| ETHE1 (UniProt O95571) | -0.01 | -0.113 | 0.009 | 0 | -0.02 |
| EHD2 (UniProt Q9NZN4) | 0.005 | -0.282 (active) | 0.073 | 0.018 | 0.032 |
| GAA (UniProt P10253) | -0.038 | -0.176 | -0.092 | -0.056 | 0.068 |
| FASTKD5 (UniProt Q7L8L6) | 0.016 | -0.354 (active) | 0.053 | 0.022 | -0.008 |
| EEF1AKNMT (UniProt Q8N6R0) | -0.004 | -0.414 (active) | 0.076 | -0.005 | 0.026 |
